Measured values from PubChem BioAssay (NCATS).
Records with an inconclusive call do not appear. A number with no mark means an inactive call. Active and inactive are the calls of the source. Calls follow the shape of the dose curve; as a rule, active = well fitted curve in the direction sought with a large enough effect; inconclusive = small, poorly fitted or top-dose-only effect, or another doubt; inactive = no such curve, though single readings can be large; an effect the other way counts as inactive or inconclusive.

Target: Rap guanine nucleotide exchange factor 4 (Homo sapiens) (UniProt Q8WZA2)
Assay: Confirmatory qHTS for agonist of cAMP-regulated guanine nucleotide exchange factor 4 (EPAC2) (AID 1645884);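 also: nucleotide exchange releases bodipy-GDP from Rap1 and this lowers its fluorescence; nearly all actives have a fitted effect of over 65% in size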; also: potency is read from the fitted curve at half-maximal effect; as to activation: % is scaled to controls: 0 for no effect and ±100 for the full control effect
Details: EPAC2 GEF activity, Rap1B-BODIPY-GDP fluorescence; series mostly up to 154 µM; activation: at the top concentration

Sequence of Rap guanine nucleotide exchange factor 4 (Homo sapiens) (Q8WZA2 whole entry, looked up): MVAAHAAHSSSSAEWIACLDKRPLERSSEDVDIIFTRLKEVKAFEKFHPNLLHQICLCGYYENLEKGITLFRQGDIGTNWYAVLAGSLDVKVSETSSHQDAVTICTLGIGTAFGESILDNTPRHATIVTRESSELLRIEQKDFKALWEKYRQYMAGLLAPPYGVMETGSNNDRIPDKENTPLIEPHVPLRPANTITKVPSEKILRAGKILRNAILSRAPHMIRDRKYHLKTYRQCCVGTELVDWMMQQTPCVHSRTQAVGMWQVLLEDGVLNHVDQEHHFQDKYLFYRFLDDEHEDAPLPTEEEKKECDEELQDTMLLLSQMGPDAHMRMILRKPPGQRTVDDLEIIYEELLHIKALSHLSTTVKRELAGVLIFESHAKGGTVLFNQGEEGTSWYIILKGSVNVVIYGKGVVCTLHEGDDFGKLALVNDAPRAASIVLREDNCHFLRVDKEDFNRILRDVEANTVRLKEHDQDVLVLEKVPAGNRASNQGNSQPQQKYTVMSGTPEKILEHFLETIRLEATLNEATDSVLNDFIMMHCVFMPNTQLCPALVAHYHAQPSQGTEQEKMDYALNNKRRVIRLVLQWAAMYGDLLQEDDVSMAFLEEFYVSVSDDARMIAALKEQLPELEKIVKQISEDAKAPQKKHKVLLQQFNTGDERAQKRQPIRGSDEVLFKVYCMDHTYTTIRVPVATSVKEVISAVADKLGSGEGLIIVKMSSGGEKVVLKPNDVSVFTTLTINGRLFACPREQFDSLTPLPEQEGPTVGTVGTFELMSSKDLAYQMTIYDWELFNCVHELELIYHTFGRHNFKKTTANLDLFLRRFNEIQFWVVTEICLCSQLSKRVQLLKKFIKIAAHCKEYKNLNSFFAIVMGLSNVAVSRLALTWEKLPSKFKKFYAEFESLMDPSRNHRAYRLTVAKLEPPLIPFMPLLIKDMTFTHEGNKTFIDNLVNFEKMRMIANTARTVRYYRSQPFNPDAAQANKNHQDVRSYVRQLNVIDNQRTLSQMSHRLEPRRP

Structure (SMILES) | Potency | activation
CN1/C(=C\C=C(/C#N)C(=O)Nc2ccc(Cl)cc2)C(C)(C)c2ccccc21 | 100 µM (active) | 
COc1cc(/C=C2\SC(=Nc3ccc(Cl)c(C(=O)O)c3)NC2=O)c(Br)c(Br)c1O |  | 9.28% [at 17.1 µM, percent relative to cAMP agonist control]
Cc1cnc(C(=O)OCC(=O)Nc2ccc(Oc3ccccc3)cc2)cn1 |  | 8.4%
COc1ccc(N=C2NC(=O)S/C2=C\c2ccc(N(C)C)cc2)cc1 |  | 16.1%
Cc1ccc(N(C(=O)c2ccccc2Cl)C2=NC(C)CS2)c(C)c1 (stereo not drawn) |  | 5.24% [at 17.1 µM, percent relative to cAMP agonist control]
CC(=O)c1ccc(NC(=O)c2ccc3c(c2)C(=O)N(c2ccccn2)C3=O)cc1 |  | 0%
O=C(c1ccco1)N1CCn2cccc2C1c1ccccc1 (stereo not drawn) |  | 13.1%
CCOC(=O)c1c(NC(=O)CSc2nc3ccc(C)cc3[nH]2)sc2c1CC(C)(C)NC2(C)C |  | 0%
C[C@@H]1CC=C[C@H]2[C@H]1C(=O)N(Cc1ccccc1)[C@H]2c1ccc(-c2ccoc2)cc1F |  | 9.95%
O=C(O)c1ccccc1N=N/C(=N/Nc1cc(S(=O)(=O)O)ccc1O)c1ccccc1 |  | -5.11% [at 17.1 µM, percent relative to cAMP agonist control]
CCC(=O)NC(c1cccs1)c1cc([N+](=O)[O-])c2cccnc2c1O (stereo not drawn) |  | 18.4%
COC(C(=O)Nc1ccc(Br)cc1F)c1ccccc1 (stereo not drawn) |  | 1.22%
O=C(O)CSc1cc(NS(=O)(=O)c2ccc(Cl)cc2)c2ccccc2c1O |  | 7.16%
COc1ccc(NC(=O)COC(=O)c2ccc(S(=O)(=O)N(C)c3ccccc3OC)cc2)cc1OC |  | 3.7%
O=C(Cc1c(Cl)cccc1Cl)Nc1ccc(S(=O)(=O)Nc2ncccn2)cc1 |  | -4.4%
Cc1cccc(C)c1-n1nnnc1C(c1ccnc2ccccc12)N(CCC#N)Cc1ccccc1 (stereo not drawn) |  | 8.71%
COC(=O)C1=CN(Cc2cccs2)C=C(C(=O)OC)C1c1cccc(O)c1 |  | 9.24%
COc1ccc2nc(N3C(=O)C(O)=C(C(=O)c4ccco4)C3c3ccc(C)o3)sc2c1 (stereo not drawn) |  | -28.5%
CN(C)CCNC(=O)c1ccc(-c2cn3c(-c4ccc(Oc5ccccc5)cc4)cnc3cn2)cc1 |  | 0%
COc1ccc(C2=CC(=O)OC3(CCCCC3)O2)cc1 |  | 5.5% [at 17.1 µM, percent relative to cAMP agonist control]

Structure (SMILES) | Potency | activation
NC1=C(Cl)C(=O)c2ccc(S(N)(=O)=O)cc2C1=O |  | -0.348%
COc1ccc(Br)cc1CNc1ccc(O)cc1 |  | -6.04%
CCc1nc2c(OCc3ccc(C(F)(F)F)cc3)cccn2c1N(C)C(=O)c1ccc(OC)cc1 |  | 16% [at 17.1 µM, percent relative to cAMP agonist control]
CN(CCC#N)C(=O)COC(=O)c1c2c(nc3ccccc13)/C(=C\c1ccco1)CC2 |  | -7.45%
CCc1nc2ccccc2c(C(=O)NCc2ccccc2)c1C |  | -2.41%
Nc1[nH]n2c(=O)cc(-c3ccccc3)nc2c1N=Nc1ccc(S(N)(=O)=O)cc1 |  | 0%
O=C1CC2(CCCCC2)Oc2ccc(F)cc21 |  | 9.13%
Cc1cc(C)nc(SCC(=O)c2ccc(Cl)cc2)n1 |  | -11.7%
COc1ccc(OC)c(C(=O)c2ccc(Cl)cc2)c1 |  | 8.77% [at 17.1 µM, percent relative to cAMP agonist control]
C=C(C)Cn1c(C)cc(C)c(S(=O)(=O)c2ccc(C)cc2)c1=O |  | 25.7%
COc1ccc(C(C(=O)NC(C)(C)C)n2c(=O)c(-c3cc4ccccc4[nH]3)nc3ccccc32)cc1 (stereo not drawn) |  | 2.28%
CCOc1ccc(C(=O)Nc2c(C(=O)Nc3ccccc3F)oc3ccccc23)cc1OCC |  | 14.3% [at 83.8 µM, percent relative to cAMP agonist control]
CC1=CC(C)(C)N(C(=O)c2ccc(F)cc2)c2cc3c(cc21)OCO3 |  | 3.2%
Cc1ccc(S(=O)(=O)Nc2ccccc2C(=O)Nc2nc(-c3ccc(F)cc3)cs2)cc1 |  | -2.87%
CCN(CC)C(=O)Cn1c(SCCOc2ccc(Cl)cc2)nc2ccccc21 |  | -2.9% [at 83.8 µM, percent relative to cAMP agonist control]
O=C1C(O)=CC(=C(c2ccccc2)c2ccccc2)c2ccccc21 |  | 0%
O=C(Cc1ccccc1Cl)Nc1ccc(S(=O)(=O)N2CCOCC2)cc1 |  | 8.27%
CC(=O)c1ccc(N2CCN(C(=O)c3cc(-c4cccnc4)nc4ccc(Br)cc34)CC2)cc1 |  | 9.85%
Cc1cc(C)cc(NC(=O)CSc2nnc(-c3cc4occc4n3C)n2-c2ccccc2C)c1 |  | -9.36% [at 83.8 µM, percent relative to cAMP agonist control]

Target: Rap guanine nucleotide exchange factor 3 (Homo sapiens) (UniProt O95398)
Assay: Counterscreen qHTS for antagonist of cAMP-regulated guanine nucleotide exchange factor 3 (EPAC1) (AID 1645888);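 also: fluorescence loss as bound BODIPY-GDP is released from Rap1B; % of control where 0% means no effect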
Details: Rap1B-BODIPY-GDP nucleotide exchange, fluorescence; series mostly up to 154 µM; activity change, negative = inhibition: at the top concentration
Procedure, shortened: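 Rap1B-BODIPY-GDP 250 nM + GDP 50 uM; cpds 7-pt, final 9.74 nM–152 uM (activator mode) or from 7.32 nM upwards (inhibitor mode); RT; FI 480/540 nm at 5 and 30 min, then ± cAMP, reread.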

Sequence of Rap guanine nucleotide exchange factor 3 (Homo sapiens) (O95398 whole entry, looked up): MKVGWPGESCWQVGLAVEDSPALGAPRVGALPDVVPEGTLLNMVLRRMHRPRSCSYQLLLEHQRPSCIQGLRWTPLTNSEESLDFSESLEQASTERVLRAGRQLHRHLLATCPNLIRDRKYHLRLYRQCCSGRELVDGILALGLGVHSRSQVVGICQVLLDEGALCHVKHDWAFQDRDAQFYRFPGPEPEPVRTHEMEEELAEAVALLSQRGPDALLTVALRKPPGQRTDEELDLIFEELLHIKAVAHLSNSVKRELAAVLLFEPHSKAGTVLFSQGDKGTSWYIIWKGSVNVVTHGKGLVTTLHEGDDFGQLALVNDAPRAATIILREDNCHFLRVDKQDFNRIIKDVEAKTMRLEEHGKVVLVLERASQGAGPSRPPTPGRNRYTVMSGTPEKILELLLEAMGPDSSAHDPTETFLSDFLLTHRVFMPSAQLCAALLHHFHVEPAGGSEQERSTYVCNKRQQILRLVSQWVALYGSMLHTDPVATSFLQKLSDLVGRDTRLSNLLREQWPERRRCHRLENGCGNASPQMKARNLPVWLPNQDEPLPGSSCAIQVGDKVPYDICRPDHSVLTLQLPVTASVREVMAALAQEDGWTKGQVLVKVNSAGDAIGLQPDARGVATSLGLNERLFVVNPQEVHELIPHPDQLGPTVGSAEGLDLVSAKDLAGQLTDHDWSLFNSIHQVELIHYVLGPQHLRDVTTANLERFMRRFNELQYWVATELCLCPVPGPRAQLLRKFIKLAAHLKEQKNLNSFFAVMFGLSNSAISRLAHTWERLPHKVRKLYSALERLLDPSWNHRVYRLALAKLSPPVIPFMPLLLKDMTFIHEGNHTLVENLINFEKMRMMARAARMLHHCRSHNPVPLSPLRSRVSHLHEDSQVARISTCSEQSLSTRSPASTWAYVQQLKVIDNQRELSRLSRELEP

Structure (SMILES) | activity change, negative = inhibition
CN1/C(=C\C=C(/C#N)C(=O)Nc2ccc(Cl)cc2)C(C)(C)c2ccccc21 | 33.8%
COc1cc(/C=C2\SC(=Nc3ccc(Cl)c(C(=O)O)c3)NC2=O)c(Br)c(Br)c1O | -1.87% [at 30.8 µM]
Cc1cnc(C(=O)OCC(=O)Nc2ccc(Oc3ccccc3)cc2)cn1 | -6.73%
COc1ccc(N=C2NC(=O)S/C2=C\c2ccc(N(C)C)cc2)cc1 | 37.8%
Cc1ccc(N(C(=O)c2ccccc2Cl)C2=NC(C)CS2)c(C)c1 (stereo not drawn) | -24.5% [at 30.8 µM]
CC(=O)c1ccc(NC(=O)c2ccc3c(c2)C(=O)N(c2ccccn2)C3=O)cc1 | -10.9%
O=C(c1ccco1)N1CCn2cccc2C1c1ccccc1 (stereo not drawn) | 15.4%
CCOC(=O)c1c(NC(=O)CSc2nc3ccc(C)cc3[nH]2)sc2c1CC(C)(C)NC2(C)C | -5.47%
C[C@@H]1CC=C[C@H]2[C@H]1C(=O)N(Cc1ccccc1)[C@H]2c1ccc(-c2ccoc2)cc1F | -8.89%
O=C(O)c1ccccc1N=N/C(=N/Nc1cc(S(=O)(=O)O)ccc1O)c1ccccc1 | -3.19% [at 30.8 µM]
CCC(=O)NC(c1cccs1)c1cc([N+](=O)[O-])c2cccnc2c1O (stereo not drawn) | -23.7%
COC(C(=O)Nc1ccc(Br)cc1F)c1ccccc1 (stereo not drawn) | -24.4%
O=C(O)CSc1cc(NS(=O)(=O)c2ccc(Cl)cc2)c2ccccc2c1O | -5.48%
COc1ccc(NC(=O)COC(=O)c2ccc(S(=O)(=O)N(C)c3ccccc3OC)cc2)cc1OC | 8.41%
O=C(Cc1c(Cl)cccc1Cl)Nc1ccc(S(=O)(=O)Nc2ncccn2)cc1 | 17.7%
Cc1cccc(C)c1-n1nnnc1C(c1ccnc2ccccc12)N(CCC#N)Cc1ccccc1 (stereo not drawn) | 14.6%
COC(=O)C1=CN(Cc2cccs2)C=C(C(=O)OC)C1c1cccc(O)c1 | 10.2%
COc1ccc2nc(N3C(=O)C(O)=C(C(=O)c4ccco4)C3c3ccc(C)o3)sc2c1 (stereo not drawn) | 2.9%
CN(C)CCNC(=O)c1ccc(-c2cn3c(-c4ccc(Oc5ccccc5)cc4)cnc3cn2)cc1 | -4.16%
COc1ccc(C2=CC(=O)OC3(CCCCC3)O2)cc1 | -23.4% [at 30.8 µM]

Structure (SMILES) | activity change, negative = inhibition
NC1=C(Cl)C(=O)c2ccc(S(N)(=O)=O)cc2C1=O | 4.17%
COc1ccc(Br)cc1CNc1ccc(O)cc1 | 16.5%
CCc1nc2c(OCc3ccc(C(F)(F)F)cc3)cccn2c1N(C)C(=O)c1ccc(OC)cc1 | -20.8% [at 30.8 µM]
CN(CCC#N)C(=O)COC(=O)c1c2c(nc3ccccc13)/C(=C\c1ccco1)CC2 | 5.84%
CCc1nc2ccccc2c(C(=O)NCc2ccccc2)c1C | -4.85%
Nc1[nH]n2c(=O)cc(-c3ccccc3)nc2c1N=Nc1ccc(S(N)(=O)=O)cc1 | 4.4%
O=C1CC2(CCCCC2)Oc2ccc(F)cc21 | 17.9%
Cc1cc(C)nc(SCC(=O)c2ccc(Cl)cc2)n1 | -10%
COc1ccc(OC)c(C(=O)c2ccc(Cl)cc2)c1 | 5.43% [at 30.8 µM]
C=C(C)Cn1c(C)cc(C)c(S(=O)(=O)c2ccc(C)cc2)c1=O | 42.6%
COc1ccc(C(C(=O)NC(C)(C)C)n2c(=O)c(-c3cc4ccccc4[nH]3)nc3ccccc32)cc1 (stereo not drawn) | 2.06%
CCOc1ccc(C(=O)Nc2c(C(=O)Nc3ccccc3F)oc3ccccc23)cc1OCC | -6.2%
CC1=CC(C)(C)N(C(=O)c2ccc(F)cc2)c2cc3c(cc21)OCO3 | -28.2%
Cc1ccc(S(=O)(=O)Nc2ccccc2C(=O)Nc2nc(-c3ccc(F)cc3)cs2)cc1 | 19.1%
CCN(CC)C(=O)Cn1c(SCCOc2ccc(Cl)cc2)nc2ccccc21 | -6.43%
O=C1C(O)=CC(=C(c2ccccc2)c2ccccc2)c2ccccc21 | -0.16%
O=C(Cc1ccccc1Cl)Nc1ccc(S(=O)(=O)N2CCOCC2)cc1 | -2.89%
CC(=O)c1ccc(N2CCN(C(=O)c3cc(-c4cccnc4)nc4ccc(Br)cc34)CC2)cc1 | 17.6%
Cc1cc(C)cc(NC(=O)CSc2nnc(-c3cc4occc4n3C)n2-c2ccccc2C)c1 | 41.6%
